Test [1] can be described thus: binders of probe aFSTL3 on microarray, primary screen, stem cell growth factor project, biochemical, small-molecule microarray, fluorescence 635/667 (AID 1064).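 Also: measures binding of the biotinylated anti-FSTL3 antibody to printed compounds.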 The conditions noted are these: higher = more signal.
Test [2] can be described thus: binders from COS7 lysate, DM2A8 probe, primary screen, torsin A project, cell lysate, small-molecule microarray, fluorescence 635/667 (AID 1065). As to conditions: higher = more signal, COS7 lysate expressing mutant human TOR1A.
A short description of test [3]: binders of probe aFGF2 on microarray, primary screen, stem cell growth factor project, biochemical, small-molecule microarray, fluorescence 635/667 (AID 1067).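 Also: measures binding of biotinylated aFGF2 protein to printed compounds on slides; z-score merges feature fluorescence and signal-to-noise across triplicate slides.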 As to conditions: higher = more signal.
Test [4] in a line: binders of probe aFGF10 on microarray, primary screen, stem cell growth factor project, biochemical, small-molecule microarray, fluorescence 635/667 (AID 1071).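 Also: score merges 667 nm spot intensity and signal to noise from triplicate slides.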 The conditions noted are these: higher = more signal.
The target of test [5] is Neurogenic locus notch homolog protein 2 (Homo sapiens) (UniProt Q04721). As to the kind of experiment: Notch2 binders on small-molecule microarrays, primary screen, biochemical, small-molecule microarray, 635 nm fluorescence, stem cell growth factors (AID 1073). The conditions noted are these: Notch2 binding, higher = more signal.
Neurogenic locus notch homolog protein 2 (Homo sapiens), sequence (Q04721 whole entry, looked up, canonical isoform): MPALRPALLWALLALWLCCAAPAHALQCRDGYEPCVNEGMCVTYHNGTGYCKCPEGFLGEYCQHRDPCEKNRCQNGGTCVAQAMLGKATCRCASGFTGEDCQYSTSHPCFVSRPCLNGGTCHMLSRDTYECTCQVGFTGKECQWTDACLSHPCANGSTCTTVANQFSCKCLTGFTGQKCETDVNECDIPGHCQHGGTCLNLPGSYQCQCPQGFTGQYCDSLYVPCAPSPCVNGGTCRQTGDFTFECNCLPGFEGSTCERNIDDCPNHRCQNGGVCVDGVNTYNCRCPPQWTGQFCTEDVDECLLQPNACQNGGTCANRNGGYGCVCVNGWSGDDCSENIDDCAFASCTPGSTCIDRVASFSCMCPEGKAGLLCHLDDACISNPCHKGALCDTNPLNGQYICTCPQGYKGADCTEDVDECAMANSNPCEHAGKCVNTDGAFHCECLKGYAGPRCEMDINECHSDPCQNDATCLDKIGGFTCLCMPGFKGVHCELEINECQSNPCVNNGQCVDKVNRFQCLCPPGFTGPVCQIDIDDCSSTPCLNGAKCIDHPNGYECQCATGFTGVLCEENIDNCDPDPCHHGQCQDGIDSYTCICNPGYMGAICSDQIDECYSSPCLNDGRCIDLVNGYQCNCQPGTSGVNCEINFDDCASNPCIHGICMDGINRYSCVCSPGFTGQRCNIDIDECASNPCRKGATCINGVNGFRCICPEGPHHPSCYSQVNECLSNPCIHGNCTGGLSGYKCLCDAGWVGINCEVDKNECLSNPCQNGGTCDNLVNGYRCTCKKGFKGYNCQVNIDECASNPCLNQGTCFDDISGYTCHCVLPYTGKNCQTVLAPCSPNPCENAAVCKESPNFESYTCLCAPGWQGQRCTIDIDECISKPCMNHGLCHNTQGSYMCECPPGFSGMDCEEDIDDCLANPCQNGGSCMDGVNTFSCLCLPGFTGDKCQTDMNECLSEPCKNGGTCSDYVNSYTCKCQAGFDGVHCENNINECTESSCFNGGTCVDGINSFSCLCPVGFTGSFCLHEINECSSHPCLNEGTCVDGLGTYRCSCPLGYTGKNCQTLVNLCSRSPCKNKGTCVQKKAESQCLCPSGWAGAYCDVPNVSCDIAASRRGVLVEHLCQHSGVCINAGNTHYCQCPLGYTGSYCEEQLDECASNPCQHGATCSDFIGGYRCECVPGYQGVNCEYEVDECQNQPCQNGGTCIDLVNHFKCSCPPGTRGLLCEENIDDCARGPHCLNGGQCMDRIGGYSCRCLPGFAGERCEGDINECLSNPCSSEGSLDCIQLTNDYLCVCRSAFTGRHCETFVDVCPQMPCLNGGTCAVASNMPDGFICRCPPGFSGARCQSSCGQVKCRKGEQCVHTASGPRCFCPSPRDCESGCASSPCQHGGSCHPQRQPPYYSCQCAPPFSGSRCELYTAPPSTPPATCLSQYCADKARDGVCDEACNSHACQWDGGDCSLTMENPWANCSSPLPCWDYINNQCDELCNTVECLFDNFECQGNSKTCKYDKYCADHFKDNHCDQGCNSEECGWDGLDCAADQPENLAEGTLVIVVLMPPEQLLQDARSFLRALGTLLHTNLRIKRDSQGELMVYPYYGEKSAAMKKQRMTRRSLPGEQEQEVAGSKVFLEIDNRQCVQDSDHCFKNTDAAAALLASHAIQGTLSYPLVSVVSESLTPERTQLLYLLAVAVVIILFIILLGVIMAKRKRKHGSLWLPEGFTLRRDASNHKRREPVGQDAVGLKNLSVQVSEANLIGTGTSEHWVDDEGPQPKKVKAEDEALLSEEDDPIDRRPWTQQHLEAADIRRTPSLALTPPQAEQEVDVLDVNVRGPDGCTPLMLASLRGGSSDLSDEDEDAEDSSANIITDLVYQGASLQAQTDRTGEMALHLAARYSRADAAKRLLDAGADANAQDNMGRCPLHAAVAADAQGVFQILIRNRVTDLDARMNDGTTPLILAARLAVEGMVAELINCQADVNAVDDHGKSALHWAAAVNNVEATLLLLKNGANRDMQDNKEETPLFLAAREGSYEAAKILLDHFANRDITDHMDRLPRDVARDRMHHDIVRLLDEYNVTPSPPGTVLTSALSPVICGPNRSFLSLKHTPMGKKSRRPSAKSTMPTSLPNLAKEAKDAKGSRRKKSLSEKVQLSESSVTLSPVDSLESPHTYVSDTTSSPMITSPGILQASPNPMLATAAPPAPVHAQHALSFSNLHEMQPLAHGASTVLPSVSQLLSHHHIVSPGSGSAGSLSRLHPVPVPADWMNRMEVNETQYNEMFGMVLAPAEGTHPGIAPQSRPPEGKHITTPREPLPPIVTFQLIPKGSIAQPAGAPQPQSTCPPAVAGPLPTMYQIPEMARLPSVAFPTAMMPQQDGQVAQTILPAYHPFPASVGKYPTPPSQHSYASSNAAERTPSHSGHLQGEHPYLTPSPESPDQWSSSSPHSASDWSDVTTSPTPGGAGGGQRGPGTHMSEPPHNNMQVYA
Test [6] has as its target Pro-neuregulin-1, membrane-bound isoform (Homo sapiens) (UniProt Q02297). As to the kind of experiment: NRG1 binders on small-molecule microarrays, primary screen, psychiatric disease protein project, biochemical, small-molecule microarray, fluorescence 635/667 (AID 1075).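 Also: score combines 667 nm spot fluorescence with signal to noise.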 The conditions noted are these: NRG1 binding, 635 nm fluorescence, higher = more signal.
In test [7] the test system is Neuregulin-1 EGF-like domain. The experiment in a line: binders of neuregulin-1 EGF-like domain, primary screen, biochemical, small-molecule microarray, 635 nm fluorescence (AID 1081).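 Also: binding of the protein to compounds printed on small-molecule microarray slides.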 The conditions noted are these: small-molecule microarray binding, higher = more signal.
A short description of test [8]: FRG1 promoter luciferase signal modulators, primary screen, FRG1 inhibition for FSHD, cell-based, C2C12 myotubes, firefly/Renilla luciferase, luminescence (AID 1084). As to conditions: higher = more signal, called active from +8 up or from −8 down.
The nature of test [9]: binders of probe aFST on microarray, primary screen, stem cell growth factor project, biochemical, small-molecule microarray, fluorescence 635/667 (AID 1086).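 Also: score merges 667 nm fluorescence with signal-to-noise of each printed compound spot.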 As to conditions: higher = more signal.
A short description of test [10]: binders of probe aHhip on microarray, primary screen, stem cell growth factor project, biochemical, small-molecule microarray, fluorescence 635/667 (AID 1087).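 Also: score merges spot fluorescence at 667nm with spot signal to noise ratio.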 As to conditions: higher = more signal.

Each structure is given as a SMILES string. Activity calls are given as the source filed them.

Pro-neuregulin-1, membrane-bound isoform (Homo sapiens), sequence (Q02297 whole entry, looked up, the tested form may be a part, canonical isoform): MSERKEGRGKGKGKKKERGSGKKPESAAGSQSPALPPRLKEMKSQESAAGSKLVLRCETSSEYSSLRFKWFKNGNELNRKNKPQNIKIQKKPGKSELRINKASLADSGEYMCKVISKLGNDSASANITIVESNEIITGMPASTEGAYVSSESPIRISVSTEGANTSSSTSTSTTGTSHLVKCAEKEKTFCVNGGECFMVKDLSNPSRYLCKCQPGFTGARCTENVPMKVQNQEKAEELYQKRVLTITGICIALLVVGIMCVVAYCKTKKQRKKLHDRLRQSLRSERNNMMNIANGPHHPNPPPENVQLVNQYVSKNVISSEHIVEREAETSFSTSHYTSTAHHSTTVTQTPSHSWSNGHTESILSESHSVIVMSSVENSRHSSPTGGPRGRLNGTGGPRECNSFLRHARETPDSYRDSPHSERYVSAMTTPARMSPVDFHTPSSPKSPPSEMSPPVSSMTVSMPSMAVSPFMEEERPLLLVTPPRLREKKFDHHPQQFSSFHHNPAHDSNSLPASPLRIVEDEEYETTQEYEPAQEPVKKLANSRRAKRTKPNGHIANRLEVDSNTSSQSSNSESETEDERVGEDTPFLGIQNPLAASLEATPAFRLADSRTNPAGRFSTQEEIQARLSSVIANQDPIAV

Consider `C=C(CCCC)/C(=C/C[C@@H](OC(=O)c1ccncc1)c1cccc(OCCO)c1)c1cnc2ccccc2c1`, for which the composite z-score in [1] turned out to be 0.186; in [2], 0.935; in test [3], 0.049; in test [4] it was 1.03; in test [5] it was 1.3; in [6], 0.972. Besides, the composite z-score came to 1.13 in test [7], 0.0095 in test [9] and 0.443 in [10]. Besides, the z-score in [8] was 2.51 (inactive).
As for `CC(C)C(=C=CC[C@H](O)c1ccc(OCCO)cc1)C[C@H](O)c1cc(Cl)cc(Cl)c1O`, the composite z-score in [1] was -0.321; in [2] it was 1.35; in [3] it was -0.0076; in [4], 0.85; in test [5], 0.869; in test [6] it was 1.31. Also, the composite z-score in test [7] was found to be 1.24; in test [9], 0.32; in [10], 0.0722. Further, the z-score in test [8] was -1.66 (inactive).
For the compound `COc1ccc(C(O)C2C=CC3C(=O)N(c4ccccc4)C(=O)C3N2Nc2ccc(C#N)cc2)c2ccccc12` (stereo not given), the composite z-score in test [1] was 0.983; in [2], 0.707; in test [3], 0.0785; in test [4], 0.337; in [5] it was 1.6; in test [6] it was 1.96. The composite z-score in [7] was determined as 1.11; in test [9], 1.2; in [10], 0.0515. The z-score in test [8] was 0.757 (inactive).
In the case of `CN(C)CCCCNC(=O)[C@H]1C[C@H]2C(=O)N[C@@H](CCCCN(C)C)C(=O)N2[C@H]1c1cccc(OCCO)c1`, the composite z-score was -0.852 in test [1]; 1.25 in test [2]; 0.0025 in test [3]; 1.02 in test [4]; 0.591 in test [5]; 0.839 in test [6]. For the same compound, the composite z-score in test [7] is 1.32; in [9], 0.402; in test [10], -0.381. Moreover, in test [8], the z-score is -0.275 (inactive).
Turning to `C=CCOC(=O)[C@H]1[C@@H]2C(=O)O[C@@H](c3ccccc3)[C@@H](c3ccccc3)N2[C@@H](c2ccc(OCCOC(=O)[C@H]3C[C@H]4C(=O)N[C@@H](Cc5ccccc5)C(=O)N4[C@H]3c3cccc(OCCO)c3)cc2)[C@]12C(=O)Nc1ccc(I)cc12`, the composite z-score in test [1] is -0.36; in test [2], 0.876; in [3], 0.0422; in test [4], 0.66; in test [5] it was 0.118; in test [6] it was 1.35. In addition, the composite z-score worked out at 1.21 in test [7], 0.0086 in [9] and 0.122 in test [10]. Moreover, the z-score in [8] was 0.633 (inactive).
Regarding `O=C1c2ccccc2[C@](Cc2ccccc2I)(C(=O)NCc2ccccc2)[C@H](c2ccc(CO)cc2)N1C1CCCCC1`, the composite z-score in test [1] is -0.126; in test [2] it was 0.106; in [3], -0.0291; in test [4], 0.753; in [5], 1.13; in test [6] it was 1.76. Further, the values for the composite z-score in [7], in test [9] and in [10] were 1.27, 0.671 and 0.189, respectively. In test [8], the z-score is -1.6 (inactive).
Take `C=CC[C@@]1(C(=O)N2CCCCC2)N=C(c2ccc(OCCCO)cc2)O[C@@H]1c1ccccc1`: the composite z-score came out at 1 in test [1]; 0.651 in test [2]; 0.0336 in test [3]; 0.307 in test [4]; 0.201 in [5]; 1.56 in test [6]. For the same compound, the composite z-score in [7] amounted to 1.19; in [9], 0.688; in test [10], 0.595. Also, the z-score in test [8] is -1.21 (inactive).
For the compound `C=CCOC(=O)[C@H]1[C@@H]2C(=O)O[C@@H](c3ccccc3)[C@@H](c3ccccc3)N2[C@@H](c2ccc(OCCOC(=O)[C@H]3C[C@H]4C(=O)N[C@@H](Cc5ccccc5)C(=O)N4[C@H]3c3ccc(O)cc3)cc2)[C@]12C(=O)Nc1ccc(I)cc12`, the composite z-score in test [1] was 0.558; in [2], 0.412; in [3] it was -0.0093; in [4], 0.979; in [5], 0.779; in test [6], 0.932. The composite z-score in test [7] was 1.21; in [9], 2.17; in test [10] it was -0.582. Also, the z-score in test [8] is 0.808 (inactive).
For `COc1ccc(C#Cc2ccc3c(c2)[C@]2(C(=O)N3)[C@H](C(=O)N3CCc4cc(OC)c(OC)cc4C3)[C@H]3C(=O)O[C@H](c4ccccc4)[C@H](c4ccccc4)N3[C@@H]2c2ccc(O)cc2)cc1`, the composite z-score was -0.439 in [1]; 0.606 in [2]; -0.0583 in [3]; 0.282 in [4]; 0.781 in test [5]; 1.27 in [6]. The composite z-score is 1.19 in test [7], 0.295 in [9] and -0.12 in test [10]. The z-score in test [8] is 1.57 (inactive).
As to `COCCOC(=O)N1C(=O)[C@@]2(c3cc(C#CC4(O)CCCCCC4)ccc31)[C@H](C(N)=O)[C@H]1C(=O)O[C@H](c3ccccc3)[C@H](c3ccccc3)N1[C@@H]2c1ccc(O)cc1`, the composite z-score was -0.353 in test [1]; 0.516 in [2]; -0.0494 in test [3]; 0.544 in test [4]; 0.618 in [5]; 0.446 in [6]. Also, the results for the composite z-score in [7], in test [9] and in test [10] were 1.28, 0.33 and 0.192, respectively. Further, the z-score in test [8] was 0.116 (inactive).
As to `CCCCC(=C=CC[C@@H](O)c1ccc(OCCO)cc1)C[C@@H](O)COCc1ccccc1`, the composite z-score is -0.111 in test [1]; 1.09 in test [2]; -0.0783 in test [3]; 0.114 in [4]; -1.11 in test [5]; -0.376 in test [6]. Besides, the composite z-score in test [7] is -0.0622; in test [9], 0.101; in test [10], 0.0743. Also, the z-score in [8] is -2.2 (inactive).
As for `CCOC(=O)C[C@H]1[C@H](OC(=O)Cc2ccc3c(c2)OCO3)[C@@H](NC(=O)Cc2ccc(OC)cc2)c2cc(OCCCO)ccc2N1C(=O)c1ccccc1`, the composite z-score in test [1] is -0.244; in test [2], 0.188; in [3], -0.11; in test [4] it was 0.494; in [5] it was 0.608; in test [6] it was 0.416. The composite z-score was 0.436 in test [7], 0.447 in [9] and -0.353 in [10]. For the same compound, the z-score in test [8] was -1.38 (inactive).
On to `NC(=O)N1C(=O)C2C(C1=O)C1C=C(CCCO)C2C(c2cccs2)N1Cc1cc2c(cc1Br)OCO2` (stereo not given), for which the composite z-score in [1] was -0.137; in test [2] it was 0.314; in [3], -0.0036; in test [4] it was 0.0276; in test [5] it was 0.0449; in test [6], 0.453. Moreover, the composite z-score in test [7] was 1.16; in test [9] it was 0.117; in test [10], -0.0645. In addition, in test [8], the z-score is -1.85 (inactive).
Consider `CC(C)CNC(=O)[C@@]1(c2ccc([N+](=O)[O-])cc2)CC(=O)N(C2CCCCC2)[C@@H]1c1ccc(CO)cc1I`, for which the composite z-score in test [1] is 0.0706; in test [2], 0.148; in [3], -0.0728; in [4] it was -0.186; in [5], 0.421; in [6] it was 1.14. For the same compound, the composite z-score in test [7] is 0.734; in test [9] it was -0.126; in [10], -0.335. The z-score in [8] is -0.35 (inactive).

The values above are taken from PubChem BioAssay.
